Experimental data as given in PubChem BioAssay AID1159580 (chemical genetic matrix, 2015).
In all, about 5,500 compounds went through this assay and about 2,000 (36%) were called active. Another 18% or so got no clear call; they are omitted. Cut-off read from the data, not from the text of the source: active = normalized growth mostly below about 0.91 (no sharp cut-off); inconclusive = no clear call, values can overlap the other calls; inactive = mostly above about 0.92. The list shows a part of the results.

Assay: chemical genetic growth profiling, strain panel (AID 1159580);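 note: tested at 20 µM; growth read once vehicle control cultures reached saturation at 30 °C; 1 = growth at the plate median or of vehicle wells; lower values mean less growth of the strain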
Conditions: S. cerevisiae deletion strains, growth OD
[1] = locus YHR030C, strain SLT2, stronger effect = lower value
[2] = locus YHR079C, strain IRE1, stronger effect = lower value
[3] = locus YJL095W, strain BCK1, stronger effect = lower value
[4] = locus YJR066W, strain TOR1, stronger effect = lower value
[5] = locus YLR113W, strain HOG1, stronger effect = lower value
[6] = locus YNL183C, strain NPR1, stronger effect = lower value
[7] = locus YOR231W, strain MKK1, stronger effect = lower value
[8] = locus YPL256C, strain CLN2, stronger effect = lower value

Measured: normalized growth

[Li+]
inactive: locus YAL013W, strain DEP1, stronger effect = lower value 1.01 | locus YAL040C, strain CLN3, stronger effect = lower value 0.996 | locus YCL061C, strain MRC1 (second series), stronger effect = lower value 1.01 | locus YDR150W, strain NUM1, stronger effect = lower value 1.02 | locus YDR363W, strain ESC2, stronger effect = lower value 1.01 | locus YER002W, strain NOP16, stronger effect = lower value 1 | locus YGR229C, strain SMI1, stronger effect = lower value 1.02 | locus YMR307W, strain GAS1, stronger effect = lower value 0.994 | locus YNL175C, strain NOP13, stronger effect = lower value 1 | locus YNL197C, strain WHI3, stronger effect = lower value 1.02 | locus YNL224C, strain SQS1, stronger effect = lower value 1 | locus YOR083W, strain WHI5 (second series), stronger effect = lower value 1.01 | locus YPL241C, strain CIN2, stronger effect = lower value 1.01

c1ccc(-c2ccc(C(c3ccccc3)n3ccnc3)cc2)cc1 (stereo not drawn)
active: locus YAL021C, strain ccr4, stronger effect = lower value 0.0644 | locus YAL026C, strain drs2, stronger effect = lower value 0.0618 | locus YAL030W, strain snc1, stronger effect = lower value 0.0587 | locus YBL061C, strain skt5, stronger effect = lower value 0.0709 | locus YBR009C, strain hhf1, stronger effect = lower value 0.0624 | locus YBR023C, strain chs3, stronger effect = lower value 0.0697 | locus YBR171W, strain sec66, stronger effect = lower value 0.0929 | locus YBR231C, strain swc5, stronger effect = lower value 0.0689 | locus YBR279W, strain paf1, stronger effect = lower value 0.0719 | locus YCL011C, strain gbp2, stronger effect = lower value 0.0606 | locus YCL016C, strain dcc1, stronger effect = lower value 0.0733 | locus YCL069W, strain vba3, stronger effect = lower value 0.066 | locus YCR088W, strain abp1, stronger effect = lower value 0.0692 | locus YDL005C, strain med2, stronger effect = lower value 0.0767 | locus YDL040C, strain nat1, stronger effect = lower value 0.0668 | locus YDR001C, strain nth1, stronger effect = lower value 0.067 | locus YDR069C, strain doa4, stronger effect = lower value 0.0703 | locus YDR137W, strain rgp1, stronger effect = lower value 0.127 | locus YDR159W, strain sac3, stronger effect = lower value 0.0937 | locus YDR195W, strain ref2 0.13 | locus YDR297W, strain sur2, stronger effect = lower value 0.0659 | locus YDR334W, strain swr1, stronger effect = lower value 0.0716 | locus YDR335W, strain msn5, stronger effect = lower value 0.0638 | locus YDR392W, strain spt3, stronger effect = lower value 0.0713 | locus YEL003W, strain gim4, stronger effect = lower value 0.0535 | locus YEL037C, strain rad23, stronger effect = lower value 0.0622 | locus YEL061C, strain CIN8 (second series), stronger effect = lower value 0.0652 | locus YER015W, strain faa2, stronger effect = lower value 0.0699 | locus YER016W, strain bim1, stronger effect = lower value 0.0698 | locus YER111C, strain swi4, stronger effect = lower value 0.0902 | locus YER155C, strain BEM2 (second series), stronger effect = lower value 0.0914 | locus YFR010W, strain ubp6, stronger effect = lower value 0.0846 | locus YGL167C, strain pmr1, stronger effect = lower value 0.124 | locus YGL173C, strain kem1, stronger effect = lower value 0.0886 | locus YGL227W, strain vid30, stronger effect = lower value 0.077 | locus YGL240W, strain doc1, stronger effect = lower value 0.108 | locus YGL253W, strain hxk2, stronger effect = lower value 0.0596 | locus YHR013C, strain ard1, stronger effect = lower value 0.105 | locus YHR027C, strain rpn1, stronger effect = lower value 0.0776 | [1] 0.105 | [2] 0.13 | locus YHR142W, strain chs7, stronger effect = lower value 0.0799 | locus YJL092W, strain hpr5, stronger effect = lower value 0.0642 | locus YJL095W, strain BCK1 (second series), stronger effect = lower value 0.0592 | [3] 0.127 | locus YJL115W, strain asf1, stronger effect = lower value 0.087 | locus YJL129C, strain trk1, stronger effect = lower value 0.102 | locus YJL154C, strain vps35, stronger effect = lower value 0.0754 | locus YJL164C, strain tpk1, stronger effect = lower value 0.0615 | locus YJL166W, strain qcr8, stronger effect = lower value 0.0657 | locus YJL187C, strain SWE1, stronger effect = lower value 0.0683 | [4] 0.0151 | locus YKL160W, strain elf1, stronger effect = lower value 0.0739 | locus YKR026C, strain gcn3, stronger effect = lower value 0.0725 | locus YKR091W, strain srl3, stronger effect = lower value 0.066 | locus YLL001W, strain dnm1, stronger effect = lower value 0.0668 | locus YLL026W, stronger effect = lower value 0.0595 | locus YLL041C, strain sdh2, stronger effect = lower value 0.0629 | locus YLR027C, strain aat2, stronger effect = lower value 0.0596 | [5] 0.164 | locus YLR221C, strain rsa3, stronger effect = lower value 0.0622 | locus YLR258W, strain gsy2, stronger effect = lower value 0.0654 | locus YLR262C, strain YPT6 (second series), stronger effect = lower value 0.0894 | locus YLR320W, strain mms22, stronger effect = lower value 0.0767 | locus YLR342W, strain FKS1, stronger effect = lower value 0.0755 | locus YLR357W, strain rsc2, stronger effect = lower value 0.128 | locus YLR370C, strain arc18, stronger effect = lower value 0.0619 | locus YLR384C, strain iki3, stronger effect = lower value 0.0674 | locus YML120C, strain ndi1, stronger effect = lower value 0.0564 | locus YMR058W, strain fet3, stronger effect = lower value 0.068 | locus YMR125W, strain sto1, stronger effect = lower value 0.082 | locus YMR129W, stronger effect = lower value 0.0621 | locus YMR205C, strain PFK2, stronger effect = lower value 0.0925 | locus YMR231W, strain pep5, stronger effect = lower value 0.179 | locus YNL071W, strain lat1, stronger effect = lower value 0.0616 | [6] 0.0338 | locus YNL209W, strain ssb2, stronger effect = lower value 0.0868 | locus YNL248C, strain rpa49, stronger effect = lower value 0.0877 | locus YNL322C, strain KRE1 (second series), stronger effect = lower value 0.08 | locus YNR049C, strain mso1, stronger effect = lower value 0.0653 | locus YOR001W, strain rrp6, stronger effect = lower value 0.075 | locus YOR070C, strain gyp1, stronger effect = lower value 0.0635 | locus YOR080W, strain dia2, stronger effect = lower value 0.0729 | locus YOR083W, strain WHI5, stronger effect = lower value 0.0687 | locus YOR106W, strain vam3, stronger effect = lower value 0.0685 | [7] 0.141 | locus YOR265W, strain rbl2, stronger effect = lower value 0.0651 | locus YOR270C, strain vph1, stronger effect = lower value 0.0985 | locus YOR290C, strain snf2, stronger effect = lower value 0.0719 | locus YPL051W, strain arl3, stronger effect = lower value 0.0743 | locus YPL078C, strain atp4, stronger effect = lower value 0.07 | locus YPL106C, strain sse1, stronger effect = lower value 0.116 | locus YPL240C, strain hsp82, stronger effect = lower value 0.0631 | [8] 0.153

O=C(NCc1ccco1)c1csc(C2COc3ccccc3O2)n1 (stereo not drawn)
inactive: locus YAR019C, strain CDC15, stronger effect = lower value 0.916 | locus YBL105C, strain PKC1, stronger effect = lower value 0.917 | locus YBR135W, strain CKS1, stronger effect = lower value 0.918 | locus YBR136W, strain MEC1, stronger effect = lower value 0.925 | locus YBR160W, strain CDC28, stronger effect = lower value 0.914 | locus YDL017W, strain CDC7, stronger effect = lower value 0.925 | locus YDL028C, strain MPS1, stronger effect = lower value 0.919 | locus YDL101C, strain DUN1, stronger effect = lower value 0.964 | locus YDL108W, strain KIN28, stronger effect = lower value 0.937 | locus YDL132W, strain cdc53, stronger effect = lower value 0.897 | locus YDL214C, strain PRR2, stronger effect = lower value 0.854 | locus YDR226W, strain ADK1, stronger effect = lower value 0.923 | locus YDR477W, strain SNF1, stronger effect = lower value 0.773 | locus YER123W, strain YCK3, stronger effect = lower value 0.663 | locus YER133W, strain GLC7, stronger effect = lower value 0.902 | locus YFL009W, strain cdc4, stronger effect = lower value 0.913 | locus YFL029C, strain CAK1, stronger effect = lower value 0.915 | locus YFR003C, strain YPI1, stronger effect = lower value 0.931 | locus YFR028C, strain CDC14, stronger effect = lower value 0.936 | locus YGR040W, strain KSS1, stronger effect = lower value 0.868 | locus YGR052W, strain FMP48, stronger effect = lower value 0.802 | [2] 0.712 | locus YHR082C, strain KSP1, stronger effect = lower value 0.896 | locus YHR205W, strain SCH9, stronger effect = lower value 0.894 | locus YIL147C, strain SLN1, stronger effect = lower value 0.922 | [3] 0.689 | locus YJL128C, strain PBS2, stronger effect = lower value 0.98 | locus YJL157C, strain FAR1, stronger effect = lower value 0.797 | locus YJR016C, strain ILV3, stronger effect = lower value 0.904 | [4] 0.745 | locus YKL048C, strain ELM1, stronger effect = lower value 0.906 | locus YKL067W, strain YNK1, stronger effect = lower value 0.841 | locus YKL101W, strain HSL1, stronger effect = lower value 0.873 | locus YKL193C, strain SDS22, stronger effect = lower value 0.932 | locus YKL203C, strain TOR2, stronger effect = lower value 0.851 | locus YLR133W, strain CKI1, stronger effect = lower value 0.845 | locus YLR403W, strain SFP1, stronger effect = lower value 0.839 | locus YML070W, strain DAK1, stronger effect = lower value 0.689 | locus YMR001C, strain CDC5, stronger effect = lower value 0.919 | locus YMR205C, strain PFK2 (second series), stronger effect = lower value 0.893 | locus YMR277W, strain FCP1, stronger effect = lower value 0.915 | locus YNL006W, strain LST8, stronger effect = lower value 0.926 | locus YNL020C, strain ARK1, stronger effect = lower value 0.843 | locus YNL161W, strain CBK1, stronger effect = lower value 0.921 | [6] 0.737 | locus YNL207W, strain RIO2, stronger effect = lower value 0.915 | locus YNL222W, strain SSU72, stronger effect = lower value 0.917 | locus YOL078W, strain AVO1, stronger effect = lower value 0.928 | locus YOR119C, strain RIO1, stronger effect = lower value 0.894 | [7] 0.746 | locus YOR329C, strain SCD5, stronger effect = lower value 0.909 | locus YPL031C, strain PHO85, stronger effect = lower value 0.85 | locus YPL153C, strain RAD53, stronger effect = lower value 0.773 | locus YPL204W, strain HRR25, stronger effect = lower value 0.796 | locus YPL209C, strain IPL1, stronger effect = lower value 0.923 | locus YPR025C, strain CCL1, stronger effect = lower value 0.916 | locus YPR106W, strain ISR1, stronger effect = lower value 0.956 | locus YPR111W, strain DBF20, stronger effect = lower value 0.947 | strain NNK1, stronger effect = lower value 0.944 | strain TSCII, stronger effect = lower value 0.92
active: locus YDR052C, strain DBF4, stronger effect = lower value 0.909 | locus YDR054C, strain cdc34, stronger effect = lower value 0.875 | locus YFR019W, strain FAB1, stronger effect = lower value 0.711 | locus YGR092W, strain DBF2, stronger effect = lower value 0.154 | [1] 0.623 | locus YJR066W, strain TOR1 (second series), stronger effect = lower value 0.343 | [5] 0.811 | locus YNL307C, strain MCK1 (second series), stronger effect = lower value 0.585 | locus YOL136C, strain PFK27, stronger effect = lower value 0.66 | locus YOR061W, strain CKA2, stronger effect = lower value 0.586 | [8] 0.754
